We go through five sequences from patent publication US20220098591, “STEM-LOOP COMPOSITIONS AND METHODS FOR INHIBITING VASCULAR ENDOTHELIAL GROWTN FACTOR” (DRIVE THERAPEUTICS LLC, published 2022).

Chain of VEGF-A121 (P15692 other isoform, or with tags, fused parts or gaps): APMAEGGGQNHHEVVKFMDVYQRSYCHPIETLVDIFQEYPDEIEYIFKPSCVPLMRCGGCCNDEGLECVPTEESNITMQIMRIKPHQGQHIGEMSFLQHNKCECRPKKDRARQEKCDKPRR

In this test the target is VEGF-A121 (Homo sapiens, UniProt P15692 SEQ:1-121). Put plainly: competition; TR-FRET. The conditions noted are these: tags: glycan-biotinylated for SPR/FRET/AlphaLISA; Acro BioSystems, Biolegend; chain copies: 2 (stated); ssRNA; all G 2'-F; A,C,U 2'-OMe; 5' C6NH2; 3' idT. The protocol:
Briefly, for competition TR-FRET, 2-fold dilutions of thermally equilibrated aptamers were made in TR-FRET Buffer (50 mM MOPS, pH 7.4, 125 mM NaCl, 5 mM KCl, 50 μM CHAPS, 0.1 mg/mL BSA, 1 mM CaCl₂, and 1 mM MgCl₂). 5 μL of aptamer or control solution was added to a 15 μL mix of glycan biotinylated […] (5 nM final), ALEXA FLUOR® 647-labeled Aptamer (30 nM final), and Streptavidin-Eu (Perkin Elmer; 2.5 nM final) in a black wall low volume 384 well plate (Greiner). For control, 5 μl of 1000-fold excess of unlabeled parent aptamer or 5 μl TR-FRET buffer alone was added to the mix of ALEXA FLUOR® 647-labeled aptamer, biotin-VEGF-A, and Streptavidin-Eu. The plate was covered with a plate seal and subsequently incubated in the dark for 1 hour at room temperature. The plate was read on a Biotek CYTATION™ 5 plate reader. Samples were excited at 330 nm and fluorescent values were collected at 665 nm. Data analysis was performed by subtracting the background value and plotting as percent inhibition, normalized to baseline in the absence of competitor. The values were fit by [Inhibitor] vs. response-Variable slope (four parameters) using GraphPad Prism Version 7.0 and then normalized to aptamer control to obtain an IC₅₀ relative to parent aptamer. Data is presented as log values of relative IC₅₀.
Activity of each of these variants were tested using a time resolved competition TR-FRET assay, as described in Example 7, in which a labeled parent was competed with increasing concentrations of unlabeled variants for binding to VEGF-A₁₂₁.
For orientation: In TR-FRET formats the signal depends on donor and acceptor labels being close together.
Consider “AGGCCGCCUCCGCGCGGAGGGGUUCAUAUCCCGUUUGGCGGCUU”, for which the binding signal was ~8 fold worse IC50 vs Aptamer 26. Next, “AGGCCGCCUCCGUGCGGAGGGGUUUCAUUAUCCCGUUUGGCGGCUU”: 4 fold worse IC50 vs Aptamer 26. For the sequence “AGGCCGCCUCCGCGCGGAGAGGUUUCAUUAUCUCGUUUGGCGGCUU”, the binding signal is ~7 fold worse IC50 vs Aptamer 26. “AGGCCGCCUCCGCGCGGAGAGGGUUCAUUCCCUCGUUUGGCGGCUU”: the binding signal was ~9 fold worse IC50 vs Aptamer 26. Regarding “AGGCCGCCUCCGCGCGGACCGGUUUCAUUACCGGGUUUGGCGGCUU”, the binding signal is ~9 fold worse IC50 vs Aptamer 26.
